Hits are enriched below; roughly 1.8% of the tested compounds scored in any of these assays.
SUMO Mot1 rescue – yeast Mot1-301 growth rescue at high temperature, primary screen, SUMOylation pathway inhibitor project, S. cerevisiae, ATP luminescence, 38.5C; S. cerevisiae Mot1-301 growth rescue; percent above DMSO median, 100 means doubled; growth rescue, % at 18.8 µM; 1% of 320,000 active; AID 2716, 2010;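 active = every valid replicate shows activation above 250% relative to neutral control wells; inactive = the rest, any valid replicate at or below 250%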
PolyA inhibitor – polyadenylation inhibitors in yeast reporter cells, primary screen, luminescence, S. cerevisiae; S. cerevisiae SKY197-pL101 polyadenylation reporter, beta-gal luminescence; efflux-impaired pdr1/pdr3 knockout yeast; score 100 = 6 SD above DMSO; activity score, % at 12 µM; 0.02% of 300,000 active; AID 1875, 2009;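 active = lowest replicate activity score at least 50, where 100 means six control SD above control mean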;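 note: yeast exposed to compound for 9 h at 30 °C; higher score means more reporter readthrough which indicates perturbed polyadenylation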
NALP1 yeast inh – NALP1 inflammasome inhibitors in reconstituted yeast, colorimetric, S. cerevisiae, triplicate retest | S. cerevisiae NALP1/ASC/caspase-1 growth, X-gal OD620, 72 h | inhibition, % at 10 µM | 0.61% of 280,000 active; in the data active = inhibition mostly above about 24%, no sharp cut-off; inactive = mostly below about 32%
NLRP3 yeast inh – NALP3 inflammasome inhibitors in reconstituted yeast, primary screen, luminescence, uHTS; Yeast reconstituted NLRP3/ASC/caspase-1, beta-gal luminescence, 24 h; inhibition, % at 10 µM; 0.39% of 330,000 active;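 active = inhibition of 50% or more; inactive = inhibition below 50%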
NALP3 confirm – NALP3 inhibitors retested in yeast, confirmation, luminescence, single concentration; shares compounds with NLRP3 yeast inh; yeast expressing human NALP3; inhibition, % at 10 µM; 81% of 1,300 active; AID 435006, 2010; in the data active = inhibition above about 48%
Casp1 ASC ctr – CASP1-PYCARD signaling inhibition in yeast, confirmatory test, counterassay for NLRP3 inhibitor program, one-dose. yeast expressing Caspase-1-ASC, luminescence counter screen. shares compounds with NLRP3 yeast inh. 66% of 1,000 active. inhibition, % at 10 µM. AID 488784, 2010
NALP3 yeast rt – NALP3 inhibitors in yeast, repeat test, confirmation, luminescence, single concentration, retest; inhibition, % at 10 µM; 53% of 1,000 active; shares compounds with NLRP3 yeast inh; yeast expressing human NALP3, luminescence read-out
Of the large screens only hits and unclear results are named; the others gave an inactive call (follow-up assays come after a bar, where shown). Cut-off read from the data, not from the text of the source, unless noted: active = inhibition above about 50%; inactive = the rest.

O=C(OCc1nc2ccsc2c(=O)[nH]1)c1ccc(Cl)s1	none (no result: NALP1 yeast inh)
O=C(NC1CCN(Cc2ccccc2)CC1)c1ccc(CS(=O)c2ccc(F)cc2)o1 (stereo unspecified)	none
O=S(=O)(c1ccc(Cl)cc1Cl)n1ccc2cccnc21	NLRP3 yeast inh 72.9 | NALP3 confirm 67.1 | Casp1 ASC ctr 65.5 | NALP3 yeast rt inactive
O=C1NC(Cc2c[nH]c3ccccc23)C(=O)N1CCOc1ccc(F)cc1 (stereo unspecified)	none
Cc1cccc(N(C)c2ccc3cc(S(=O)(=O)N4CCCC4)ccc3n2)c1	NLRP3 yeast inh 68.4 | NALP3 confirm 79.3 | Casp1 ASC ctr 74.9 | NALP3 yeast rt 58.1
Cc1ccc(C(=O)N2CC(=O)NC(=O)C2)cc1	NLRP3 yeast inh 51 | NALP3 confirm 49 | Casp1 ASC ctr inactive | NALP3 yeast rt inactive
C=Cn1cc[n+](CC(=O)c2ccc(C)cc2)c1	none
CCCCCCCCCCCCCCCC[n+]1ccc(C(N)=O)cc1	NALP1 yeast inh 96, NLRP3 yeast inh 53 (no result: PolyA inhibitor) | NALP3 confirm inactive
Cc1ccc(S(=O)(=O)c2ncccc2[N+](=O)[O-])cc1	NALP1 yeast inh 36, NLRP3 yeast inh 58 | NALP3 confirm 69 | Casp1 ASC ctr 68 | NALP3 yeast rt 58
O=c1c2ccc(Cl)cc2nc(-c2cccc(C(F)(F)F)c2)n1O	NLRP3 yeast inh 52.2 | NALP3 confirm 63.2 | Casp1 ASC ctr inactive | NALP3 yeast rt 52.2
CC(=O)O[C@H]1CC[C@@]2(C)C(CCC3C2CC[C@]2(C)OC(=O)CCC32)C1 (stereo partly specified)	NLRP3 yeast inh 59.9 | NALP3 confirm 57.5 | Casp1 ASC ctr 58.7 | NALP3 yeast rt inactive
Cc1cc(C)c(NC(=O)COc2cccnc2[N+](=O)[O-])c(C)c1	none (no result: PolyA inhibitor, NALP1 yeast inh)
Cc1ccc(F)cc1NC(=O)C1CCN(c2cnccn2)CC1	none (no result: PolyA inhibitor)
Cc1cc2c(cc1S(=O)(=O)N1CCN(c3ccccc3)CC1)OCCN2C	none
Nc1nc(-c2ccccc2)c(-c2ccc([N+](=O)[O-])cc2)s1	NLRP3 yeast inh 95.0 | NALP3 confirm 97.8 | Casp1 ASC ctr 97.6 | NALP3 yeast rt 94.7
CNC(=O)c1c(O)c2cccc3c2n(c1=O)CC3	NLRP3 yeast inh 54 (no result: NALP1 yeast inh) | NALP3 confirm 60 | Casp1 ASC ctr inactive | NALP3 yeast rt inactive
CN1/C(=C/C(=O)c2cccs2)Sc2ccccc21	NLRP3 yeast inh 78 | NALP3 confirm 81 | Casp1 ASC ctr 97 | NALP3 yeast rt 93
Oc1ccc(N=Nc2nc(-c3ccccc3)c(-c3ccccc3)[nH]2)cc1	NLRP3 yeast inh 50.6 | NALP3 confirm 62.0 | Casp1 ASC ctr 74.8 | NALP3 yeast rt inactive
Cc1cccc(C(=O)N2CCN(C(=O)c3cccc(C)c3)C(C)C2)c1 (stereo unspecified)	none (no result: PolyA inhibitor)
CCc1nn2cc(-c3ccccc3)nc2s1	none
COC(=O)Nc1sc(C)nc1-c1ccccc1	none (no result: SUMO Mot1 rescue, PolyA inhibitor)
CCCCc1c(C)c(C#N)c2[nH]c3ccccc3n2c1=O	NLRP3 yeast inh 58.2 | NALP3 confirm 78.3 | Casp1 ASC ctr inactive | NALP3 yeast rt inactive
N#Cc1ccc(-c2nc3cc(Cl)ccc3c(=O)n2O)cc1	NALP1 yeast inh 41.5, NLRP3 yeast inh 63.4 | NALP3 confirm 72.3 | Casp1 ASC ctr 50.8 | NALP3 yeast rt 63.6
O=c1c2cc(Br)ccc2nc(-c2ccc(Cl)cc2)n1O	none (no result: NLRP3 yeast inh)
Cc1ccc(OCc2nc(-c3cccnc3)no2)cc1C	NLRP3 yeast inh 51 | NALP3 confirm 61 | Casp1 ASC ctr inactive | NALP3 yeast rt inactive
N#C/C(=N/Nc1ccc(OC(F)(F)F)cc1)C(N)=S	NLRP3 yeast inh 85.8 | NALP3 confirm 96.8
CC1CCCC(C)N1C(=O)COc1ccc(C(=O)Nc2ccccc2N2CCOCC2)cc1 (stereo unspecified)	none
CCOC(=O)c1ccc(N2Cc3ccccc3C2=NC(=O)c2ccncc2)cc1	none (no result: SUMO Mot1 rescue, PolyA inhibitor, NLRP3 yeast inh)
O=C(Cn1cnc2ccccc2c1=O)N1CCOCC1	none
CCCC(=O)c1ccc(N2CCCC2)c(F)c1	NLRP3 yeast inh 55 | NALP3 confirm inactive
CC1(C)Cc2nc(Cl)c(C(=O)O)cc2CO1	none
O=C(NC(=S)Nc1cccc([N+](=O)[O-])c1)C1CCCC1	NLRP3 yeast inh 53.7 | NALP3 confirm 72.8 | Casp1 ASC ctr 60.2 | NALP3 yeast rt 57.9
CC(=O)OC[C@]12CC[C@H]3[C@@](C)(CC[C@H]4C(C)(C)CCC[C@]34C)[C@@H]1C[C@@H](C1=CC(=O)O[C@@H]1OC(C)=O)O2	none (no result: PolyA inhibitor, NALP1 yeast inh)
O=C(CSc1c[nH]c2ccccc12)N1CCCc2ccccc21	none
O=C(COc1coc(CN2CCN(c3ccc(F)cc3)CC2)cc1=O)Nc1ccccc1	none (no result: NALP1 yeast inh)
COc1cccc(F)c1C(C[N+](=O)[O-])c1c(N)n(C)c(=O)n(C)c1=O (stereo unspecified)	NALP1 yeast inh active, NLRP3 yeast inh 64 | NALP3 confirm inactive | Casp1 ASC ctr 56 | NALP3 yeast rt inactive
ClCc1c2ccccc2cc2ccccc12	none (no result: PolyA inhibitor, NALP1 yeast inh)
CCCCCCCCCCCCCCCC[n+]1cccc(C(=O)N(CC)CC)c1	NALP1 yeast inh 71, NLRP3 yeast inh 63 | NALP3 confirm 73 | Casp1 ASC ctr 72 | NALP3 yeast rt 68
Cc1ccccc1S(=O)(=O)N1[C@@H](c2ccccc2)C(C(=O)O)=CC[C@H]1c1ccc(Cl)cc1	none (no result: PolyA inhibitor, NALP1 yeast inh)
COc1cc2c(C#CCCCO)c(-c3ccsc3)oc(=O)c2cc1OC	none (no result: PolyA inhibitor, NALP1 yeast inh)
COc1ccc(/C=C/C(=O)c2ccc(Cl)s2)cc1O	NLRP3 yeast inh 54 | NALP3 confirm 70 | Casp1 ASC ctr inactive | NALP3 yeast rt inactive
O=C(NCCCCC(NC(=O)C1CCCCC1)C(=O)O)c1ccccc1 (stereo unspecified)	none
Cc1ccc(S(=O)(=O)N(CC(=O)N2CCN(c3ccccc3F)CC2)C2CCCCC2)cc1	none
Clc1ccc(OCCn2cnc3ccccc32)cc1	none
CO/N=C/CC(=O)c1ccc(-c2ccccc2)cc1	none
Cc1cc(C)cc(NC(=O)NCc2nnc(SCc3ccccc3)n2C)c1	none (no result: SUMO Mot1 rescue)
CN(C)/C=C/C(=O)c1cnc(-c2cccc(Cl)c2)s1	none
O=C1Nc2ccccc2/C1=C/c1ccccc1Cl	NLRP3 yeast inh 55 | NALP3 confirm 69 | Casp1 ASC ctr inactive | NALP3 yeast rt inactive
CCCCOc1ccc(CSCCNC(=S)Nc2ccccc2)cc1	NLRP3 yeast inh 54.4 | NALP3 confirm 59.8 | Casp1 ASC ctr 61.9 | NALP3 yeast rt inactive
CCCNC(=O)c1cc2c3ccccc3n(C)c2s1	NLRP3 yeast inh 50.9 | NALP3 confirm 49.8 | Casp1 ASC ctr inactive | NALP3 yeast rt inactive
